This is an account of results in PubChem BioAssay (Tox21).

The structures appear in SMILES notation. Where “and” joins values, the source holds several entries; their conditions need not be identical. Equal values may be shown once. Results filed as inconclusive are left out. Some structures have more than one record in an assay (separate samples or runs), and their calls can disagree. Calls of active or inactive are those of the source. Calls follow the shape of the dose curve; as a rule, active = well fitted curve in the direction sought with a large enough effect in the repeat runs; inconclusive = weak or mixed curves; inactive = no such curve, though single readings can be large; an effect the other way counts as inactive or inconclusive.

The nature of assay [1]: A CellTox Green Cytotoxicity Assay to monitor cytotoxicity in HEK293 cells - 40 hour (AID 1224871). Also: nearly all actives have a fitted effect of over 45% in size. Also: potency is read from the fitted curve at half-maximal effect. The procedure, abridged:
(§1)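 Dead-cell fluorescence measured kinetically: asymmetric cyanine dye, HEK293, 600 cells/well, 5 h settle, 23 nL cpd/DMSO, 37 C, reads 0–40 h every 8 h.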

Assay [2] can be described thus: qHTS RealTime-Glo MT Cell Viability Assay in HEK293 cells - 16 hour (AID 1224872). Also: nearly all actives have a fitted effect of over 50% in size. Also: potency is read from the fitted curve at half-maximal effect. Summed up:
(§2)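 HEK293 cells were seeded at 600 cells/well together with NanoLuc luciferase and cell-permeant prosubstrate, preincubated 5 h at 37 C/5% CO2, then given compound in DMSO by pintool. Luminescence from viable-cell prosubstrate reduction was read repeatedly over 40 h.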

A short description of assay [3]: qHTS RealTime-Glo MT Cell Viability Assay in HepG2 cells - 8 hour (AID 1224873). Also: nearly all actives have a fitted effect of over 55% in size. The procedure, abridged: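 Real-time viability: cells seeded at 600 per well together with NanoLuc and cell-permeant prosubstrate, compounds added after 5 h incubation. Luminescence tracked at 0, 8, 16, 24, 32 and 40 h of exposure.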
Background: In qHTS, concentration-response curves come from the screen itself.

A short description of assay [4]: qHTS RealTime-Glo MT Cell Viability Assay in HEK293 cells - 40 hour (AID 1224874). Also: nearly all actives have a fitted effect of over 50% in size. Also: potency is read from the fitted curve at half-maximal effect. The settings on record: RealTime-Glo luminescence; max response: stronger effect = lower value. The procedure, abridged:
(§3)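 600 HEK293 cells per well, dispensed already mixed with RealTime-Glo MT reagents. Compound dosing came 5 h later. The same wells were read for luminescence at 0, 8, 16, 24, 32 and 40 h of exposure at 37 C.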

The nature of assay [5]: A CellTox Green Cytotoxicity Assay to monitor cytotoxicity in HEK293 cells - 24 hour (AID 1224875). Also: series mostly up to about 77 µM; nearly all actives have a fitted effect of over 45% in size. The procedure, abridged:
as §1

Assay [6] can be described thus: A CellTox Green Cytotoxicity Assay to monitor cytotoxicity in HepG2 cells - 16 hour (AID 1224876). Also: nearly all actives have a fitted effect of over 45% in size. The procedure, abridged:
(§4)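 First, HepG2 cells (600/well) mixed with reagent were plated; second, after 5 h at 37 C they received compounds via pintool; third, fluorescence was measured at 0 h through 40 h at 8 h intervals.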

Assay [7] in a line: qHTS RealTime-Glo MT Cell Viability Assay in HepG2 cells - 32 hour (AID 1224877). Also: nearly all actives have a fitted effect of over 55% in size. The procedure, abridged:
(§5)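 HepG2 cells were seeded at 600 cells/well together with NanoLuc luciferase and a cell-permeant prosubstrate, preincubated 5 h at 37 C/5% CO2, then pin-dosed with compounds in DMSO. Nonlytic luminescence from viable cells was read at each time point.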

Assay [8] in a line: A CellTox Green Cytotoxicity Assay to monitor cytotoxicity in HepG2 cells - 24 hour (AID 1224878). Also: nearly all actives have a fitted effect of over 45% in size. Also: potency is read from the fitted curve at half-maximal effect. The procedure, abridged:
as §4

Assay [9] is described as follows: A CellTox Green Cytotoxicity Assay to monitor cytotoxicity in HepG2 cells - 40 hour (AID 1224879). Also: nearly all actives have a fitted effect of over 40% in size. Also: potency is read from the fitted curve at half-maximal effect. The procedure, abridged: as §4
Assay [10] in a line: qHTS RealTime-Glo MT Cell Viability Assay in HEK293 cells - 0 hour (AID 1224880). The procedure, abridged:
as §3

Assay [11] in a line: A CellTox Green Cytotoxicity Assay to monitor cytotoxicity in HEK293 cells - 32 hour (AID 1224881). Also: nearly all actives have a fitted effect of over 40% in size. Also: potency is read from the fitted curve at half-maximal effect. The procedure, abridged: as §1
Assay [12] can be described thus: A CellTox Green Cytotoxicity Assay to monitor cytotoxicity in HepG2 cells - 0 hour (AID 1224882). Also: nearly all actives have a fitted effect of over 35% in size. The procedure, abridged:
as §4

Assay [13] can be described thus: A CellTox Green Cytotoxicity Assay to monitor cytotoxicity in HepG2 cells - 32 hour (AID 1224883). Also: nearly all actives have a fitted effect of over 50% in size. Also: potency is read from the fitted curve at half-maximal effect. The procedure, abridged:
as §4

Assay [14] can be described thus: A CellTox Green Cytotoxicity Assay to monitor cytotoxicity in HEK293 cells - 8 hour (AID 1224884). Also: nearly all actives have a fitted effect of over 35% in size. Summed up:
as §1

Assay [15] in a line: qHTS RealTime-Glo MT Cell Viability Assay in HepG2 cells - 16 hour (AID 1224885). Also: nearly all actives have a fitted effect of over 50% in size. The procedure, abridged: as §5
The nature of assay [16]: qHTS RealTime-Glo MT Cell Viability Assay in HEK293 cells - 24 hour (AID 1224886). Also: nearly all actives have a fitted effect of over 50% in size. Also: potency is read from the fitted curve at half-maximal effect. Summed up:
as §2

A short description of assay [17]: qHTS RealTime-Glo MT Cell Viability Assay in HEK293 cells - 8 hour (AID 1224887). The procedure, abridged: as §3
Assay [18] is described as follows: A CellTox Green Cytotoxicity Assay to monitor cytotoxicity in HEK293 cells - 16 hour (AID 1224888). Also: nearly all actives have a fitted effect of over 35% in size. The procedure, abridged: as §1
A short description of assay [19]: qHTS RealTime-Glo MT Cell Viability Assay in HepG2 cells - 0 hour (AID 1224889). Also: nearly all actives have a fitted effect of over 50% in size. Summed up: as §5
Assay [20] in a line: A CellTox Green Cytotoxicity Assay to monitor cytotoxicity in HepG2 cells - 8 hour (AID 1224890). Also: nearly all actives have a fitted effect of over 45% in size. The procedure, abridged: as §4
% is scaled to controls: 0 for no effect and ±100 for the full control effect.

Consider `CC(C)Cc1ccc(C(C)C(=O)O)cc1` (stereo not drawn), for which the Potency result in [1], in assay [2], in assay [5], in [6], in assay [8] and in assay [9] was “inactive” throughout. The Potency result in [10], in assay [11], in [12], in [13], in [14] and in assay [15] was “inactive” throughout. Also, the Potency result in assay [16], in [17], in assay [18], in [19] and in assay [20] was “inactive” in each case. Further, the call in [3] and in [7] was inactive. Besides, the max response in assay [4] was 5.92% (inactive) and 7.46% (inactive) and 3.63% (inactive).
As for `N[C@@H](Cc1c[nH]c2ccc(O)cc12)C(=O)O`, the Potency entry in assay [1], in assay [2], in [5], in assay [6], in assay [8] and in assay [9] was “inactive” in each case. Besides, the Potency entry in assay [10], in assay [11], in assay [12], in assay [13], in [14] and in assay [15] was “inactive” in each case. Moreover, the Potency entry in [16], in [17], in assay [18], in [19] and in assay [20] was “inactive” in each case. Moreover, the compound was called inactive in assay [3] and in assay [7]. Besides, the max response in [4] was 3.87% (inactive) and 1.98% (inactive).
In the case of `NC(=O)c1ccc([N+](=O)[O-])cc1Cl`, the Potency entry in assay [1], in [2], in [5], in [6], in assay [8] and in assay [9] was “inactive” throughout. For the same compound, the Potency entry in assay [10], in assay [11], in assay [12], in assay [13], in assay [14] and in [15] was “inactive” throughout. Besides, the Potency entry in assay [16], in assay [17], in [18], in assay [19] and in assay [20] was “inactive” each time. In addition, the compound was classed as inactive in assay [3] and in assay [7]. Further, the max response in assay [4] is -1.29% (inactive) and 1.15% (inactive).
As for `COc1ccc(C(=O)c2ccccc2)c(O)c1`, the Potency result in assay [1], in [5], in [6], in assay [8], in assay [9] and in [10] was “inactive” throughout. Moreover, the Potency entry in assay [12], in assay [13], in assay [14], in assay [15], in assay [18] and in assay [19] was “inactive” throughout. Besides, the Potency entry in assay [20] is “inactive”. The Potency entry in assay [2] is “inactive and 21.9 µM (active)”; in [4], 7.76 µM (active); in assay [16] it was “inactive and 12.3 µM (active)”. For the same compound, the compound was called inactive in assay [3] and in assay [7]. Moreover, the max response in [4] was -12.2% (inactive) and 5.78% (inactive).
On to `C#C[C@]1(O)CC[C@H]2[C@@H]3CCC4=CC(=O)CC[C@@H]4[C@H]3CC[C@@]21CC`, for which the Potency in [1] was 49.1 µM (active) and inactive; in assay [2] it was 43.6 µM (active) and inactive; in [4], 43.6 µM (active); in [8] it was “inactive and 38.9 µM (active)”; in [9], “inactive and 43.6 µM (active)”; in assay [11], 49.1 µM (active) and inactive. The Potency entry is “inactive and 43.6 µM (active)” in assay [13]; 43.6 µM (active) and inactive in assay [16]. Moreover, the outcome in [3] and in assay [7] was inactive. The max response in [4] is -17.5% (inactive). For the same compound, the Potency result in assay [6], in assay [10], in [12], in assay [14], in [15] and in [18] was “inactive” throughout. For the same compound, the Potency entry in [19] and in assay [20] was “inactive” each time.
On to `COc1ccccc1NC(=O)CC(C)=O`, for which the Potency entry in assay [1], in [2], in assay [5], in assay [6], in [8] and in [9] was “inactive” in each case. Also, the Potency entry in assay [10], in assay [11], in assay [12], in assay [13], in assay [14] and in assay [15] was “inactive” throughout. Further, the Potency result in assay [16], in [17], in assay [18], in assay [19] and in [20] was “inactive” in each case. Moreover, the outcome in [3] and in assay [7] was inactive. The max response in assay [4] was -0.191% (inactive) and 6.19% (inactive).
Turning to `COc1cc(O)c(C(=O)c2ccccc2)cc1S(=O)(=O)O`, the Potency result in assay [1], in assay [2], in assay [5], in assay [6], in assay [8] and in assay [9] was “inactive” in each case. Also, the Potency entry in assay [10], in assay [11], in assay [12], in assay [13], in assay [14] and in assay [15] was “inactive” each time. For the same compound, the Potency entry in assay [16], in assay [17], in assay [18], in [19] and in [20] was “inactive” throughout. For the same compound, the compound was classed as inactive in assay [3] and in assay [7]. For the same compound, the max response in [4] is 0.237% (inactive) and 12.7% (inactive) and -17.6% (inactive).
As for `COc1cc2c(c(OC)c1OC)-c1ccc(OC)c(=O)cc1[C@@H](NC(C)=O)CC2`, the Potency in assay [1] was 34.3 µM (active) and inactive; in [4] it was 0.0216 µM (active); in [9], 54.3 µM (active) and inactive; in [13], 60.9 µM (active) and inactive. Moreover, the Potency entry in [2], in assay [5], in assay [6], in assay [8], in [10] and in assay [11] was “inactive” each time. Moreover, the Potency entry in assay [12], in assay [14], in assay [15], in assay [16], in assay [17] and in assay [18] was “inactive” in each case. The Potency result in assay [19] and in assay [20] was “inactive” throughout. Also, the compound was classed as inactive in assay [3] and in assay [7].
With `O=C(O)CN(CC(=O)O)CC(=O)O`, the Potency entry in [1], in assay [2], in [5], in assay [6], in assay [8] and in [9] was “inactive” in each case. For the same compound, the Potency result in [10], in assay [11], in assay [12], in assay [13], in [14] and in [15] was “inactive” each time. In addition, the Potency entry in assay [16], in assay [17], in assay [18], in assay [19] and in [20] was “inactive” in each case. For the same compound, the call in assay [3] and in [7] was inactive. The max response in assay [4] is 3.36% (inactive) and 17.8% (inactive).
Turning to `NCCNc1cccc2ccccc12`, the Potency result in assay [1], in assay [5], in assay [6], in [11], in assay [12] and in assay [14] was “inactive” throughout. For the same compound, the Potency result in assay [15], in assay [17], in [18], in [19] and in assay [20] was “inactive” each time. The Potency in assay [2] was 54.9 µM (active) and 47.8 µM (active) and inactive; in [4], 54.9 µM (active) and 53.6 µM (active); in assay [8] it was 53.6 µM (active) and inactive; in [9] it was 53.6 µM (active) and inactive; in assay [13], 53.6 µM (active) and inactive; in assay [16] it was 48.9 µM (active) and 47.8 µM (active) and inactive. Moreover, the compound was called inactive in assay [3] and in assay [7]. The max response in [4] was 0.781% (inactive).
